Screens as filed in PubChem.
HIV RNase H inh-1: blocks HIV-1 RNase H cleavage of RNA/DNA duplex; P04585; RT-RNase H RNA/DNA duplex cleavage, fluorescence; inhibition, % at 10 µM; hit rate 1.9% among 65,000; in the data active = inhibition above about 50%
HIV RNase H inh-2: confirmation of HIV-1 reverse transcriptase RNase H inhibitors. shares compounds with HIV RNase H inh-1. Recombinant RT RNase H, fluorescent RNA/DNA duplex cleavage. inhibition, % at 10 µM. hit rate 39% among 1,000; in the data active = inhibition above about 48%; inconclusive = no clear call, values can overlap the other calls
Starred values were filed as active, the others as inactive; ? = inconclusive. The full list was thinned out, with hits kept by preference.

SMILES	HIV RNase H inh-1	others
O=C(NCc1ccco1)c1cccnc1-c1nc2ccccc2s1	85*	HIV RNase H inh-2=63*
Cn1nnnc1SCC(=O)NC(=O)NCc1ccccc1	-8
CCOc1ccccc1NC(=O)N1CCCC1C(=O)Nc1ccc(-n2cnnn2)c(C)c1 (stereo not given)	-7
CCn1c(SCCC#N)nnc1-c1ccncc1	-4
O=C(COC(=O)c1cccc(NC(=O)c2ccco2)c1)c1ccc(Br)cc1	-18
COc1cc(OC)c(C2CC(=O)N3CN(c4ccccc4C)CSC3=C2C#N)cc1OC (stereo not given)	77*	HIV RNase H inh-2=72*
COC(=O)CN1C2(C#N)CCCCC2CC2CCCCC21C#N (stereo not given)	0
CCSc1nnc(NC(=O)c2cnccn2)s1	3
COC(=O)c1ccc(CSc2nnnn2-c2ccc(C)cc2C)o1	-33
CCCCNC(=O)OCC(CC)NC(=O)OC(C)C (stereo not given)	-1
COc1ccc(OC)c(/C=N/c2oc(-c3ccco3)c(-c3ccco3)c2C#N)c1	58*	HIV RNase H inh-2=66*
O=C1CC(Sc2nnc(-c3ccccc3)o2)C(=O)N1c1ccccc1 (stereo not given)	52*	HIV RNase H inh-2=19
CCc1ccc2[nH]c(=O)c(C(c3nnnn3CC3CCCO3)N3CCCc4ccccc43)cc2c1 (stereo not given)	8
Cc1ccc(Oc2ccc(NC(=O)c3ccco3)cc2)cc1	-1
Cc1ccc(Cn2c(SCC(C)C)nc3c2c(=O)[nH]c(=O)n3C)cc1	87*	HIV RNase H inh-2=58*
CCOC(=O)N1CCN(c2nc(C)c3c(n2)CC(C)CC3=O)CC1 (stereo not given)	-9
CCn1c(O)c(/C=N/n2cnnc2)sc1=S	61*	HIV RNase H inh-2=0
N=C1C=CC=C2C1=NC1(CCCCC1)N2O	7
Cn1c(Cn2cnc3ccccc32)nnc1SCC(=O)CC(=O)Nc1ccccc1	-5
COc1ccc(S(=O)(=O)c2ccc(OC)c(OC)c2)cc1OC	-1
O=c1c2c([nH]c3ccc(Br)cc13)CCCC2	-2
CC(C)(C)Sc1nc(O)cc(=O)[nH]1	0
CC(O)C(=O)NCCOCCOCCNC(=O)C(C)O (stereo not given)	-25
O=C1CC(c2ccc(F)c(Br)c2)C2=C(CCCC2=O)N1 (stereo not given)	-27
Cc1ccc(CNC(=O)c2coc(=O)c3ccccc23)o1	-18
SMILES	HIV RNase H inh-1	others
Cc1c(Cc2ccccc2)sc(N)c1C(N)=O	82*	HIV RNase H inh-2=?
N#CC(C(=O)c1ccco1)c1ccccn1 (stereo not given)	-12
COc1ccccc1CNC(=O)c1cc2c(=O)n(C)c3ccccc3c2n1C	89*	HIV RNase H inh-2=88*
Cc1ccc(NCN2C(=O)C3C4C=CC(C4)C3C2=O)cc1 (stereo not given)	-11
O=C(O)C1C2C=CC(C2)C1C(=O)NCCc1cccc(Cl)c1 (stereo not given)	0
CCn1c(=O)c(C(=O)Nn2c(C)nc3ccccc3c2=O)c(O)c2ccccc21	-32
COC(=O)CSC1=NS(=O)(=O)c2ccccc21	66*	HIV RNase H inh-2=-2
COC(=O)/C=c1/s/c(=C(\C#N)C(=O)NCc2ccco2)n(-c2ccccc2)c1=O	24
Cc1ccc(Cn2nnc3c(=O)n(CC(=O)NCc4ccc5c(c4)OCO5)cnc32)cc1	-6
Cc1ccc(NC(=O)c2cc(NC(=O)c3ccco3)ccc2N2CCCCC2)cc1	58*	HIV RNase H inh-2=31
CCC(C)Sc1nc2c(cnn2-c2ccc(C)c(C)c2)c(=O)[nH]1 (stereo not given)	48
CCOc1cc(S(=O)(=O)NCc2ccccn2)c(C)cc1C	-6
C=CCn1c2ccccc2c2nnc(SCN3C(=O)c4ccccc4C3=O)nc21	-22
CCOC(=O)C1CCCN(C(=O)Cn2sc3nc(C)cc(C)c3c2=O)C1 (stereo not given)	85*	HIV RNase H inh-2=51*
CN1CCc2c(sc3c2C(=O)NC(c2cn(Cc4ccccc4)c4ccccc24)N3)C1 (stereo not given)	9
CCOC(=O)CC(N)c1ccc2c(c1)OCO2 (stereo not given)	0
Nc1c(S(=O)(=O)c2cccc(Cl)c2)c2nc3ccccc3nc2n1/N=C/c1ccc(O)c(O)c1	92*	HIV RNase H inh-2=58*
CCCCCC#CCC#CCC#CCC#CCCCC(=O)O	97*	HIV RNase H inh-2=66*
O=c1/c(=C\c2cccn2-c2ccccc2)sc2nc3ccccc3n12	89*	HIV RNase H inh-2=61*
Cc1cc(NC(=O)CSc2ccccc2)no1	-9
CC(=O)c1sc(-c2c(C)nc3sccn23)nc1C1CCCC1	12
CCCCOc1ccc(/C(N)=N/O)cc1	0
Cc1cccc(-c2nsc(SCC(=O)Nc3nccs3)n2)c1	82*	HIV RNase H inh-2=74*
COC(=O)c1ccc2c(c1)N(Cc1nc(-c3ccc(Cl)cc3)oc1C)C(=O)C1CCCN21 (stereo not given)	78*	HIV RNase H inh-2=96*
Cn1c(SCC(=O)NCc2ccc3c(c2)OCO3)nc2scc(-c3cccs3)c2c1=O	18
SMILES	HIV RNase H inh-1	others
CCN(CC)c1ccc(NC(=O)CC2Oc3ccccc3NC2=O)c(C)c1 (stereo not given)	17
C/C(=C1/SC(N2CCCC2)=NC1=O)c1ccc(Br)cc1	-14
Cc1ccc2c(c1)N(CC(=O)NCc1cccs1)C(=O)CO2	-14
COc1ccc(S(=O)(=O)n2nc(OC(=O)c3c(-c4ccccc4Cl)noc3C)cc2N)cc1	-2
O=C(NCc1ccc2c(c1)OCO2)C1CC(=O)N(c2ccc(O)cc2)C1 (stereo not given)	-15
COc1ccc(OC)c(S(N)(=O)=O)c1	-13
CCn1c(Cc2ccccc2)nnc1SCC(=O)Nc1nccs1	-13
COc1ccccc1Nc1nc(C2(C)CCC(=O)O2)cs1 (stereo not given)	-5
CCCCOC(=O)Cn1c(=O)c2c(nc(Br)n2Cc2ccccc2)n(C)c1=O	-7
COC(=O)c1cc(Nc2ncnc3c2cnn3-c2ccccc2)cc(C(=O)OC)c1	17
CCCc1nc2sc3c(SCC(=O)NCc4ccco4)ncnc3c2c2c1CCC2	40
O=C(Nc1ccccc1C(=O)N1CCCCC1)C1CCCCC1	-6
CCOC(=O)Nc1sc(C)nc1-c1ccccc1	0
COc1ccc(NC(=O)CSc2nc3sc(C)c(C)c3c(=O)n2Cc2ccco2)cc1	-15
COCC(C)NC(=O)C1CC(c2cccc(Br)c2)=NO1 (stereo not given)	-11
COc1ccc(C(=O)NCC23C=CC(O2)C2C(=O)N(Cc4ccccc4)C(=O)C23)cc1 (stereo not given)	1
CCCN(CCC)CCNc1c(N2CCN(C(=O)OCC)CC2)c(=O)c1=O	-16
O=C(Cn1c(=O)sc2ccccc21)Nc1ccc(S(=O)(=O)N2CCCC2)cc1	8
COc1ccc(C2C(C#N)=C(N)Oc3cc(C)n(CCN4CCOCC4)c(=O)c32)cc1OC (stereo not given)	-16
CCCn1c(N2CCN(CC(=O)c3c[nH]c4ccccc34)CC2)nc2c1c(=O)[nH]c(=O)n2C	-1
CCCn1c(CNS(=O)(=O)c2ccc(C)cc2)nc2ccccc21	-7
CNC(=O)c1c(C)nc(SCC(=O)NCc2ccc(OC)cc2)c(C#N)c1-c1ccco1	-1
COc1ccc(NC(=O)c2nc[nH]c2C(=O)Nc2ccccc2C)cc1	-76
COc1ccc(C2C(C#N)=C(N)OC(C(C)(C)C)=C2C#N)cc1OC (stereo not given)	-2
Cn1cc(C(=O)c2ccc(Cl)cc2)cc1-c1nc2ccccc2n1C	3
O=C(c1ccco1)N1CCC(c2ccccc2)C1 (stereo not given)	-6
O=C(CSc1ncnc2c1nnn2-c1ccc(F)cc1)N1CCN(c2ccccc2)CC1	-9
